Columns and labels:
Assay in all cases: phenotypically active (imaging signature differs from DMSO and reproducible) at any of 0.3-9 uM (binary (1 = active, 0 = inactive)); higher = active
Conditions in all cases: treatment time: 24 h
A549-ACTB-RAB5A = system: A549-ACTB-RAB5A
Procedure, shortened: (§1)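 The reporter lines, fifteen in total and built by gene editing in A549, HepG2 and WPMY1 cells, used BFP for segmentation alongside GFP and RFP/FusionRed markers. Each was treated at 0.3, 1, 3 or 9 µM for 24 h in four wells and then imaged live, with live-cell features normalised to solvent control wells. Deviation meant ≥3 of 4 wells beyond the 95th percentile of control Euclidean distances; reproducibility meant a median replicate Pearson correlation above the 95th percentile of non-replicates. Only conditions meeting both were scored as phenotypically active.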

A549-CANX-COX4 = system: A549-CANX-COX4
Procedure, shortened: as §1

A549-GM130-SQSTM1 = system: A549-GM130-SQSTM1
Procedure, shortened: as §1

A549-TP53BP1-CLTA = system: A549-TP53BP1-CLTA
Procedure, shortened: as §1

A549-TUBA1B-RELA = system: A549-TUBA1B-RELA
Procedure, shortened: as §1

HepG2-ACTB-RAB5A = system: HepG2-ACTB-RAB5A
Procedure, shortened: as §1

HepG2-CANX-COX4 = system: HepG2-CANX-COX4
Procedure, shortened: as §1

HepG2-GM130-SQSTM1 = system: HepG2-GM130-SQSTM1
Procedure, shortened: as §1

HepG2-TP53BP1-CLTA = system: HepG2-TP53BP1-CLTA
Procedure, shortened: as §1

HepG2-TUBA1B-RELA = system: HepG2-TUBA1B-RELA
Procedure, shortened: as §1

WPMY1-ACTB-RAB5A = system: WPMY1-ACTB-RAB5A
Procedure, shortened: as §1

WPMY1-CANX-COX4 = system: WPMY1-CANX-COX4
Procedure, shortened: as §1

WPMY1-GM130-SQSTM1 = system: WPMY1-GM130-SQSTM1
Procedure, shortened: as §1

WPMY1-TP53BP1-CLTA = system: WPMY1-TP53BP1-CLTA
Procedure, shortened: as §1

WPMY1-TUBA1B-RELA = system: WPMY1-TUBA1B-RELA
Procedure, shortened: as §1

Measured: phenotypically active

CCCCCCOc1cc2c(cc1N(C)c1ncc(C(=O)O)cn1)C(C)(C)CCC2(C)C
inactive: A549-ACTB-RAB5A 0 | A549-CANX-COX4 0 | A549-GM130-SQSTM1 0 | A549-TP53BP1-CLTA 0 | A549-TUBA1B-RELA 0 | HepG2-ACTB-RAB5A 0 | HepG2-CANX-COX4 0 | HepG2-GM130-SQSTM1 0 | HepG2-TP53BP1-CLTA 0 | HepG2-TUBA1B-RELA 0 | WPMY1-ACTB-RAB5A 0 | WPMY1-CANX-COX4 0 | WPMY1-GM130-SQSTM1 0 | WPMY1-TP53BP1-CLTA 0 | WPMY1-TUBA1B-RELA 0

OC[C@H]1O[C@@H](Oc2ccc(O)cc2)[C@H](O)[C@@H](O)[C@@H]1O [Arbutin]
inactive: A549-ACTB-RAB5A 0 | A549-CANX-COX4 0 | A549-GM130-SQSTM1 0 | A549-TP53BP1-CLTA 0 | A549-TUBA1B-RELA 0 | HepG2-ACTB-RAB5A 0 | HepG2-CANX-COX4 0 | HepG2-GM130-SQSTM1 0 | HepG2-TP53BP1-CLTA 0 | HepG2-TUBA1B-RELA 0 | WPMY1-ACTB-RAB5A 0 | WPMY1-CANX-COX4 0 | WPMY1-GM130-SQSTM1 0 | WPMY1-TP53BP1-CLTA 0 | WPMY1-TUBA1B-RELA 0

C(=C/c1ccccc1)/CN1CCN(C(c2ccccc2)c2ccccc2)CC1 [cinnarazine]
inactive: A549-ACTB-RAB5A 0 | A549-CANX-COX4 0 | A549-GM130-SQSTM1 0 | A549-TP53BP1-CLTA 0 | A549-TUBA1B-RELA 0 | HepG2-ACTB-RAB5A 0 | HepG2-CANX-COX4 0 | HepG2-GM130-SQSTM1 0 | HepG2-TP53BP1-CLTA 0 | HepG2-TUBA1B-RELA 0 | WPMY1-ACTB-RAB5A 0 | WPMY1-CANX-COX4 0 | WPMY1-GM130-SQSTM1 0 | WPMY1-TP53BP1-CLTA 0 | WPMY1-TUBA1B-RELA 0

CC(=O)N[C@@H]1[C@@H](O[C@H](C)C(=O)O)[C@H](O)[C@@H](CO)O[C@@H]1O [Muramic acid, N-acetyl]
inactive: A549-ACTB-RAB5A 0 | A549-CANX-COX4 0 | A549-GM130-SQSTM1 0 | A549-TP53BP1-CLTA 0 | A549-TUBA1B-RELA 0 | HepG2-ACTB-RAB5A 0 | HepG2-CANX-COX4 0 | HepG2-GM130-SQSTM1 0 | HepG2-TP53BP1-CLTA 0 | HepG2-TUBA1B-RELA 0 | WPMY1-ACTB-RAB5A 0 | WPMY1-CANX-COX4 0 | WPMY1-GM130-SQSTM1 0 | WPMY1-TP53BP1-CLTA 0 | WPMY1-TUBA1B-RELA 0

COC(=O)C(Cc1ccc(OCCn2c(=O)sc3cc(C(=O)c4ccccc4)ccc32)cc1)C(=O)OC
inactive: A549-ACTB-RAB5A 0 | A549-CANX-COX4 0 | A549-GM130-SQSTM1 0 | A549-TP53BP1-CLTA 0 | A549-TUBA1B-RELA 0 | HepG2-ACTB-RAB5A 0 | HepG2-CANX-COX4 0 | HepG2-GM130-SQSTM1 0 | HepG2-TP53BP1-CLTA 0 | HepG2-TUBA1B-RELA 0 | WPMY1-ACTB-RAB5A 0 | WPMY1-CANX-COX4 0 | WPMY1-GM130-SQSTM1 0 | WPMY1-TP53BP1-CLTA 0 | WPMY1-TUBA1B-RELA 0

CCc1cccc2c3c([nH]c12)C(CC)(CC(=O)O)OCC3 (stereo not given) [etodolac]
inactive: A549-ACTB-RAB5A 0 | A549-CANX-COX4 0 | A549-GM130-SQSTM1 0 | A549-TP53BP1-CLTA 0 | A549-TUBA1B-RELA 0 | HepG2-ACTB-RAB5A 0 | HepG2-CANX-COX4 0 | HepG2-GM130-SQSTM1 0 | HepG2-TP53BP1-CLTA 0 | HepG2-TUBA1B-RELA 0 | WPMY1-ACTB-RAB5A 0 | WPMY1-CANX-COX4 0 | WPMY1-GM130-SQSTM1 0 | WPMY1-TP53BP1-CLTA 0 | WPMY1-TUBA1B-RELA 0

CC(C)(C(=O)O)c1ccc(C(O)CCCN2CCC(C(O)(c3ccccc3)c3ccccc3)CC2)cc1 (stereo not given) [fexofenadine]
inactive: A549-ACTB-RAB5A 0 | A549-CANX-COX4 0 | A549-GM130-SQSTM1 0 | A549-TP53BP1-CLTA 0 | A549-TUBA1B-RELA 0 | HepG2-ACTB-RAB5A 0 | HepG2-CANX-COX4 0 | HepG2-GM130-SQSTM1 0 | HepG2-TP53BP1-CLTA 0 | HepG2-TUBA1B-RELA 0 | WPMY1-ACTB-RAB5A 0 | WPMY1-CANX-COX4 0 | WPMY1-GM130-SQSTM1 0 | WPMY1-TP53BP1-CLTA 0 | WPMY1-TUBA1B-RELA 0

CC(C)c1ccc2oc3nc(N)c(C(=O)O)cc3c(=O)c2c1 [Amlexanox]
inactive: A549-ACTB-RAB5A 0 | A549-CANX-COX4 0 | A549-GM130-SQSTM1 0 | A549-TP53BP1-CLTA 0 | A549-TUBA1B-RELA 0 | HepG2-ACTB-RAB5A 0 | HepG2-CANX-COX4 0 | HepG2-GM130-SQSTM1 0 | HepG2-TP53BP1-CLTA 0 | HepG2-TUBA1B-RELA 0 | WPMY1-ACTB-RAB5A 0 | WPMY1-CANX-COX4 0 | WPMY1-GM130-SQSTM1 0 | WPMY1-TP53BP1-CLTA 0 | WPMY1-TUBA1B-RELA 0

CC1CCC(C(C)C)C(O)C1 [L-menthol]
inactive: A549-ACTB-RAB5A 0 | A549-CANX-COX4 0 | A549-GM130-SQSTM1 0 | A549-TP53BP1-CLTA 0 | A549-TUBA1B-RELA 0 | HepG2-ACTB-RAB5A 0 | HepG2-CANX-COX4 0 | HepG2-GM130-SQSTM1 0 | HepG2-TP53BP1-CLTA 0 | HepG2-TUBA1B-RELA 0 | WPMY1-ACTB-RAB5A 0 | WPMY1-CANX-COX4 0 | WPMY1-GM130-SQSTM1 0 | WPMY1-TP53BP1-CLTA 0 | WPMY1-TUBA1B-RELA 0

NC1=NCC2c3ccccc3Cc3ccccc3N12 (stereo not given) [epinastine]
inactive: A549-ACTB-RAB5A 0 | A549-CANX-COX4 0 | A549-GM130-SQSTM1 0 | A549-TP53BP1-CLTA 0 | A549-TUBA1B-RELA 0 | HepG2-ACTB-RAB5A 0 | HepG2-CANX-COX4 0 | HepG2-GM130-SQSTM1 0 | HepG2-TP53BP1-CLTA 0 | HepG2-TUBA1B-RELA 0 | WPMY1-ACTB-RAB5A 0 | WPMY1-CANX-COX4 0 | WPMY1-GM130-SQSTM1 0 | WPMY1-TP53BP1-CLTA 0 | WPMY1-TUBA1B-RELA 0

COc1cc2c3cc1Oc1cc(ccc1O)C[C@@H]1c4c(cc(OC)c(O)c4Oc4ccc(cc4)C[C@@H]3N(C)CC2)CC[N+]1(C)C [(+)-Tubocurarine chloride]
inactive: A549-ACTB-RAB5A 0 | A549-CANX-COX4 0 | A549-GM130-SQSTM1 0 | A549-TP53BP1-CLTA 0 | A549-TUBA1B-RELA 0 | HepG2-ACTB-RAB5A 0 | HepG2-CANX-COX4 0 | HepG2-GM130-SQSTM1 0 | HepG2-TP53BP1-CLTA 0 | HepG2-TUBA1B-RELA 0 | WPMY1-ACTB-RAB5A 0 | WPMY1-CANX-COX4 0 | WPMY1-GM130-SQSTM1 0 | WPMY1-TP53BP1-CLTA 0 | WPMY1-TUBA1B-RELA 0

O=C(NCc1ccccn1)Nc1nnc(-c2ccco2)o1
inactive: A549-ACTB-RAB5A 0 | A549-CANX-COX4 0 | A549-GM130-SQSTM1 0 | A549-TP53BP1-CLTA 0 | A549-TUBA1B-RELA 0 | HepG2-ACTB-RAB5A 0 | HepG2-CANX-COX4 0 | HepG2-GM130-SQSTM1 0 | HepG2-TP53BP1-CLTA 0 | HepG2-TUBA1B-RELA 0 | WPMY1-ACTB-RAB5A 0 | WPMY1-CANX-COX4 0 | WPMY1-GM130-SQSTM1 0 | WPMY1-TP53BP1-CLTA 0 | WPMY1-TUBA1B-RELA 0

CCOC(=O)[C@H](CCc1ccccc1)N[C@@H](C)C(=O)N1CCC[C@H]1C(=O)O [enalapril]
inactive: A549-ACTB-RAB5A 0 | A549-CANX-COX4 0 | A549-GM130-SQSTM1 0 | A549-TP53BP1-CLTA 0 | A549-TUBA1B-RELA 0 | HepG2-ACTB-RAB5A 0 | HepG2-CANX-COX4 0 | HepG2-GM130-SQSTM1 0 | HepG2-TP53BP1-CLTA 0 | HepG2-TUBA1B-RELA 0 | WPMY1-ACTB-RAB5A 0 | WPMY1-CANX-COX4 0 | WPMY1-GM130-SQSTM1 0 | WPMY1-TP53BP1-CLTA 0 | WPMY1-TUBA1B-RELA 0

CN(C)CC/C=C1\c2ccccc2COc2ccc(CC(=O)O)cc21 [olopatadine]
inactive: A549-ACTB-RAB5A 0 | A549-CANX-COX4 0 | A549-GM130-SQSTM1 0 | A549-TP53BP1-CLTA 0 | A549-TUBA1B-RELA 0 | HepG2-ACTB-RAB5A 0 | HepG2-CANX-COX4 0 | HepG2-GM130-SQSTM1 0 | HepG2-TP53BP1-CLTA 0 | HepG2-TUBA1B-RELA 0 | WPMY1-ACTB-RAB5A 0 | WPMY1-CANX-COX4 0 | WPMY1-GM130-SQSTM1 0 | WPMY1-TP53BP1-CLTA 0 | WPMY1-TUBA1B-RELA 0

Source: the supplement of paper PMC7411054
